Measured values reported in PubChem BioAssay (EPA / NIEHS).
Records with an inconclusive call do not appear. Active and inactive are the calls of the source. The calls were made as follows, unless noted: active = hit-call score of the fitted dose curve at least 0.9, where 1 is the maximum; inactive = score below 0.9.

Legend:
[1] = biological target: Nuclear respiratory factor 1 (Homo sapiens) (UniProt Q16656); assay: ATG_NRF1_CIS: Attagene CIS-FACTORIAL HepG2 Assay for human Nuclear Respiratory Factor 1 (NRF1) Orphan Gene (AID 2282987); conditions: HepG2 NRF1 cis-element reporter, Attagene multiplex; actives raise or lower the signal
Summary of the method: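 Multiplexed cis-reporter assay, HepG2 cells, 24 h treatment. Total RNA → oligo(dT) RT → PCR with reporter-specific primers → 6-FAM primer extension → HpaI cut → CE. Bidirectional fit vs DMSO.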

[2] = ATG_NFI_CIS: Attagene CIS-FACTORIAL HepG2 Assay for human Nuclear Factor I (NFI) (AID 2282989); conditions: HepG2 cis-regulatory reporter, NFI response element transcription; actives raise or lower the signal
Summary of the method: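 HepG2, transient MRTU, 24 h exposure; RNA→cDNA→PCR→FAM label→HpaI→CE fluorescence. Bidirectional fit, DMSO = baseline.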

[3] = biological target: Myc proto-oncogene protein (Homo sapiens) (UniProt P01106); assay: ATG_Myc_CIS: Attagene CIS-FACTORIAL HepG2 Assay for human Myelocytomatosis (Myc) Proto-Oncogene Transcription Factor (AID 2282990); conditions: HepG2, Attagene cis-reporter transcription factor activity; actives raise or lower the signal
Summary of the method: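 Cells of the HepG2 human liver line bear multiple cis-driven reporter transcription units. Reporter mRNA after 24 h exposure is reverse-transcribed, amplified, labelled and resolved by capillary electrophoresis, with gain- or loss-of-signal fitting relative to DMSO.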

[4] = ATG_NRF2_ARE_CIS: Attagene CIS-FACTORIAL HepG2 Assay for human Nuclear Factor Erythroid 2 Related Factor 2 (NFR2) response to Antioxidant Response Elements (ARE) (AID 2282992); conditions: HepG2 Attagene ARE/NRF2 reporter, transcription factor activity; actives raise or lower the signal;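 as to AC50: reporter mRNA level measured by RT-PCR and capillary electrophoresis fluorescence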
Summary of the method: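 Transient MRTU transfection of HepG2; 24 h compound exposure; TriZol RNA, RT with oligo(dT), PCR, 6-FAM primer extension, HpaI cut, CE. Bidirectional fit vs DMSO.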

[5] = ATG_Oct_MLP_CIS: Attagene CIS-FACTORIAL HepG2 Assay for human Octamer-Binding Transcription Factor (Oct) (AID 2282993); conditions: HepG2 Attagene cis-factorial Oct reporter, mRNA; actives raise or lower the signal
Summary of the method: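 Multiplexed cis-reporter assay in human liver HepG2 cells, 24 h incubation. Reporter RNA amplified and labelled, then resolved by capillary electrophoresis; DMSO serves as negative control and baseline.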

[6] = biological target: Cellular tumor antigen p53 (Homo sapiens) (UniProt P04637); assay: ATG_p53_CIS: Attagene CIS-FACTORIAL HepG2 Assay for human p53 Transcription Factor (AID 2282994); conditions: HepG2 p53 cis-element reporter, Attagene mRNA; actives raise or lower the signal
Summary of the method: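 HepG2, transient MRTU transfection (cis promoter elements, endogenous TFs); 24 h dosing; RNA isolation, RT-PCR, 6-FAM primer extension, HpaI digest, CE fluorescence; bidirectional fit vs DMSO.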

[7] = biological target: human Retinoic Acid Receptor beta (RARb), RARB (gene 5915) (UniProt P10826); assay: ATG_RARb_TRANS: Attagene TRANS-FACTORIAL HepG2 Assay for human Retinoic Acid Receptor beta (AID 2283004; active = hit-call score of the fitted dose curve at least 0.9, where 1 is the maximum)
Summary of the method: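 HepG2 cells transiently transfected with multiplexed GAL4-UAS reporter units expressing chimeric NR–Gal4 fusions; 24 h compound exposure. Reporter mRNA quantified by RT-PCR, 6-FAM labelling, HpaI digestion and capillary electrophoresis; gain-of-signal fitted against DMSO baseline.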

[8] = ATG_NF_kB_CIS: Attagene CIS-FACTORIAL HepG2 Assay for human Nuclear Factor Kappa B (NF-kB) (AID 2282991); conditions: HepG2 Attagene cis-factorial NF-kB reporter mRNA; actives raise or lower the signal
Summary of the method: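 Transient MRTU transfection of human HepG2 liver cells → 24 h chemical exposure → total RNA, oligo(dT) RT → PCR, 6-FAM primer extension, HpaI digest 2 h 37 C → CE fragment analysis. Bidirectional fitting, DMSO negative control.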

[9] = BSK_3C_TissueFactor: BioMAP Diversity Plus: 3C Assay for Tissue Factor Biomarker Activity (AID 2282997); conditions: BioMAP 3C HUVEC, tissue factor biomarker readout; actives raise or lower the signal
Summary of the method: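 Primary human umbilical vein endothelial cells in the 3C system were exposed to test chemical for 24 h, then Tissue Factor measured by ELISA. Activity was fitted bidirectionally against DMSO as negative control and baseline.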

[10] = BSK_3C_uPAR: BioMAP Diversity Plus: 3C Assay for Urokinase-type plasminogen activator receptor (uPAR) Biomarker Activity (AID 2282998); conditions: BioMAP 3C HUVEC, uPAR biomarker ELISA; actives raise or lower the signal
Summary of the method: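 Dose primary human umbilical vein endothelial cells, incubate 24 h, measure cell-surface uPAR by ELISA, then fit the signal in both directions against the DMSO negative control.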

[11] = BSK_3C_VCAM1: BioMAP Diversity Plus: 3C Assay for Vascular cell adhesion molecule 1 (VCAM1) Biomarker Activity (AID 2282999); conditions: BioMAP 3C HUVEC, VCAM1 ELISA, cytokine-stimulated; actives raise or lower the signal
Summary of the method: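 Endothelial cells from human umbilical vein are treated with test chemical. At 24 h, VCAM-1 is measured by ELISA, and responses in either direction are fitted relative to DMSO.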

[12] = read-out: Intercellular Adhesion Molecule 1 (ICAM1), ICAM1 (gene 3383); assay: BSK_3C_ICAM1: BioMAP Diversity Plus: 3C Assay for Intercellular Adhesion Molecule 1 (ICAM1) Biomarker Activity (AID 2283003); conditions: primary human endothelial cells (HUVEC); actives raise or lower the signal
Summary of the method: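 Primary human umbilical vein endothelial cells in the BioMAP 3C system were exposed to chemicals for 24 h, then ICAM-1 was quantified by ELISA. Activity was fitted bidirectionally against the DMSO negative control baseline.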

[13] = biological target: Retinoic acid receptor alpha (Homo sapiens) (UniProt P10276); assay: ATG_RARa_TRANS: Attagene TRANS-FACTORIAL HepG2 Assay for human Retinoic Acid Receptor alpha (RARa) (AID 2283005; active = hit-call score of the fitted dose curve at least 0.9, where 1 is the maximum)
Summary of the method: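 Reporter transcripts, measured by RT-PCR with fluorescent labeling and capillary electrophoresis after 24 h dosing, reflect activity of an exogenous human RARa–GAL4 fusion in transiently transfected HepG2. Fitted for increase relative to DMSO.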

[14] = BSK_3C_Proliferation: Cell Proliferation Assessment in the BioMAP Diversity Plus: 3C Assay (AID 2283006); conditions: primary human endothelial cells (HUVEC);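 as to AC50: potency may reflect either rise or fall in cell number versus DMSO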
Summary of the method: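 Human umbilical vein endothelial cells were grown sub-confluent and exposed to chemical for 48 h, then fixed with 10% TCA and stained with 0.1% sulforhodamine B; absorbance at 560 nm gave relative cell number, fitted bidirectionally against DMSO baseline.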

[15] = biological target: Peroxisome proliferator-activated receptor gamma (Homo sapiens) (UniProt P37231); assay: ATG_PPARg_TRANS: Attagene TRANS-FACTORIAL HepG2 Assay for human Peroxisome Proliferator-activated Receptor-gamma (PPARg) (AID 2283007; active = hit-call score of the fitted dose curve at least 0.9, where 1 is the maximum)
Summary of the method: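 Transient transfection of HepG2 with GAL4-UAS-driven reporter units; chemical dosing 24 h; total RNA → oligo(dT) RT → PCR with reporter primers → 6-FAM primer extension → HpaI digest 2 h 37 C → capillary electrophoresis. Positive direction vs DMSO.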

[16] = biological target: Nuclear receptor subfamily 1 group I member 2 (Homo sapiens) (UniProt O75469); assay: ATG_PXR_TRANS: Attagene TRANS-FACTORIAL HepG2 Assay for human Pregnane X Receptor (PXR) (AID 2283008; active = hit-call score of the fitted dose curve at least 0.9, where 1 is the maximum)
Summary of the method: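 Read-out is fluorescence of labelled reporter cDNA fragments separated by capillary electrophoresis after RT-PCR and HpaI digestion. Source: HepG2 cells carrying PXR-GAL4/UAS reporter constructs, treated 24 h; activity fitted upward relative to DMSO.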

[17] = biological target: human Retinoic Acid Receptor gamma (RARg), RARG (gene 5916) (UniProt P13631); assay: ATG_RARg_TRANS: Attagene TRANS-FACTORIAL HepG2 Assay for human Retinoic Acid Receptor gamma (RARg) (AID 2283009; active = hit-call score of the fitted dose curve at least 0.9, where 1 is the maximum)
Summary of the method: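 HepG2 cells transiently transfected with multiplexed reporter units expressing chimeric RARg-GAL4 and GAL4-UAS-driven reporters; 24 h compound exposure. Reporter mRNA quantified by RT-PCR with fluorescent labelling and capillary electrophoresis; gain-of-signal fitted relative to DMSO baseline.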

[18] = biological target: human Peroxisome Proliferator-activated Receptor delta (PPARd), PPARD (gene 5467) (UniProt Q03181); assay: ATG_PPARd_TRANS: Attagene TRANS-FACTORIAL HepG2 Assay for human Peroxisome Proliferator-activated Receptor delta (PPARd) (AID 2283002; active = hit-call score of the fitted dose curve at least 0.9, where 1 is the maximum)
Summary of the method: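 Cell-based TRANS reporter: HepG2, transient MRTU transfection, 24 h exposure. Readout = reporter mRNA (RT-PCR/CE, 6-FAM). Gain-of-signal fit vs DMSO control.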

[19] = BSK_4H_Eotaxin3: BioMAP Diversity Plus: 4H Assay for Eotaxin 3 Biomarker Activity (AID 2283000); conditions: primary human endothelial cells (HUVEC); actives raise or lower the signal
Summary of the method: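 HUVEC, 24 h post-dose, ELISA for Eotaxin-3/CCL26. Gain or loss of signal fitted bidirectionally vs DMSO baseline.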

[20] = biological target: human Peroxisome Proliferator-activated Receptor alpha (PPARa), PPARA (gene 5465) (UniProt Q07869); assay: ATG_PPARa_TRANS: Attagene TRANS-FACTORIAL HepG2 Assay for human Peroxisome Proliferator-activated Receptor alpha (PPARa) (AID 2283001; active = hit-call score of the fitted dose curve at least 0.9, where 1 is the maximum)
Summary of the method: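 Reporter transcripts from GAL4-UAS units in transfected HepG2 were quantified 24 h after dosing. Detection used reverse transcription, PCR, fluorescent primer extension and capillary electrophoresis, with DMSO as baseline.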

Measured: AC50

Chain of Myc proto-oncogene protein (Homo sapiens) (P01106 whole entry, looked up): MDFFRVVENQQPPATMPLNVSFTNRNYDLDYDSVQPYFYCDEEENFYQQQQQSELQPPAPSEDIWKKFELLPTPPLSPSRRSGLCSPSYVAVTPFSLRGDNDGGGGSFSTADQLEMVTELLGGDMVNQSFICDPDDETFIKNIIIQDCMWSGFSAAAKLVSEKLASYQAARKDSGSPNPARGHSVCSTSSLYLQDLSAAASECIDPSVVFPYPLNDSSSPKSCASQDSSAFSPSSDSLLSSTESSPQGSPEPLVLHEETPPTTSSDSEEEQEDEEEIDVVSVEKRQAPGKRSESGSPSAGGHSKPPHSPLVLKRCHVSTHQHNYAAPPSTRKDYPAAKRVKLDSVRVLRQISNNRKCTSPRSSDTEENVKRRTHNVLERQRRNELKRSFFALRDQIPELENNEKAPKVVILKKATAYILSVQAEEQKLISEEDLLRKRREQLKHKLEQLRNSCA
Chain of Nuclear respiratory factor 1 (Homo sapiens) (Q16656 whole entry, looked up): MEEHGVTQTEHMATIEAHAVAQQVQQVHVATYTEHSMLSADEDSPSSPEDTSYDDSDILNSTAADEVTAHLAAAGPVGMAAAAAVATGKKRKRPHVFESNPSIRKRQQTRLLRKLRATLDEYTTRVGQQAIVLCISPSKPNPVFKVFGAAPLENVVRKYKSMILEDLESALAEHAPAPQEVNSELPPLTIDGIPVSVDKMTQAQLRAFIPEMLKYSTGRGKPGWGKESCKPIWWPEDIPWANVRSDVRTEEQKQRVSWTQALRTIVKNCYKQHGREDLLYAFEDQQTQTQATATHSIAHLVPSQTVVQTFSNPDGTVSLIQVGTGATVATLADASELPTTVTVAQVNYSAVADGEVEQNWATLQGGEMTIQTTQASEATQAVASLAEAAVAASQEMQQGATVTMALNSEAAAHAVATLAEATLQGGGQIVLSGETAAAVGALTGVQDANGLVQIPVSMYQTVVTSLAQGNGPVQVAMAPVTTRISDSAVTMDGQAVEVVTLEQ
Chain of Peroxisome proliferator-activated receptor gamma (Homo sapiens) (P37231 whole entry, looked up, the tested form may be a part): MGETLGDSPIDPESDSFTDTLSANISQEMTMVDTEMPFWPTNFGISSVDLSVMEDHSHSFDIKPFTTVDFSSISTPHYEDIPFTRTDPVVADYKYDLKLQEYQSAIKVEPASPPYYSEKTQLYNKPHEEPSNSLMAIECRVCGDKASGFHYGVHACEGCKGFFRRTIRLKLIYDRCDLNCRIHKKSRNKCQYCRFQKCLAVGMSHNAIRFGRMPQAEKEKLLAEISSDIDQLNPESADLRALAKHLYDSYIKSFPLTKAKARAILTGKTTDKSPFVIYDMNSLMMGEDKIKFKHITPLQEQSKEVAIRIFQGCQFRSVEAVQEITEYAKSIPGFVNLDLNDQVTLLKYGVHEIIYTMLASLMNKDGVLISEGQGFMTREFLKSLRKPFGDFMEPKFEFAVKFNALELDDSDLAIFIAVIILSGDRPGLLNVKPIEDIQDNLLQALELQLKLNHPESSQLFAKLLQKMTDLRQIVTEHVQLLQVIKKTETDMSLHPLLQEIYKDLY
Chain of Cellular tumor antigen p53 (Homo sapiens) (P04637 whole entry, looked up): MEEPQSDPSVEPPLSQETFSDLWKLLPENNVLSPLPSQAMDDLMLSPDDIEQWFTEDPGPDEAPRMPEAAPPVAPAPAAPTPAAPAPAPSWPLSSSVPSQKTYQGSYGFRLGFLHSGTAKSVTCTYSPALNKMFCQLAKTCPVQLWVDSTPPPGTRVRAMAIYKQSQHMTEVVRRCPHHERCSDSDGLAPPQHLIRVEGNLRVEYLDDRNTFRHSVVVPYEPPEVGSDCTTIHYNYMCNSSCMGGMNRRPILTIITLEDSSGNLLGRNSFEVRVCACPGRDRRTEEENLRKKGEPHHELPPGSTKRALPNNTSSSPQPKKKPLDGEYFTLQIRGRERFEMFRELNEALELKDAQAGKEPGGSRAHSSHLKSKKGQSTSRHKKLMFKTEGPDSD
Chain of Nuclear receptor subfamily 1 group I member 2 (Homo sapiens) (O75469 whole entry, looked up, the tested form may be a part): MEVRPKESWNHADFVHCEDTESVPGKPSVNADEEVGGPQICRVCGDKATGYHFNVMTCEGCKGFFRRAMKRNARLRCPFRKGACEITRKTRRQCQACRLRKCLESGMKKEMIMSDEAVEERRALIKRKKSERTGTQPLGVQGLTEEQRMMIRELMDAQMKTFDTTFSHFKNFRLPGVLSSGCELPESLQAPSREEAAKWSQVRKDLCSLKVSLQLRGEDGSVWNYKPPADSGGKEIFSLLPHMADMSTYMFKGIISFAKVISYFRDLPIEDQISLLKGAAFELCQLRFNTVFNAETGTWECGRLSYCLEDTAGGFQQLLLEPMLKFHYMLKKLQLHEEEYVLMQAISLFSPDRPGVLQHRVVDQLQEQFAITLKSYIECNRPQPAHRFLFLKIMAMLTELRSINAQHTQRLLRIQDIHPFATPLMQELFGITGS
Chain of human Retinoic Acid Receptor gamma (RARg), RARG (gene 5916) (P13631 whole entry, looked up, the tested form may be a part): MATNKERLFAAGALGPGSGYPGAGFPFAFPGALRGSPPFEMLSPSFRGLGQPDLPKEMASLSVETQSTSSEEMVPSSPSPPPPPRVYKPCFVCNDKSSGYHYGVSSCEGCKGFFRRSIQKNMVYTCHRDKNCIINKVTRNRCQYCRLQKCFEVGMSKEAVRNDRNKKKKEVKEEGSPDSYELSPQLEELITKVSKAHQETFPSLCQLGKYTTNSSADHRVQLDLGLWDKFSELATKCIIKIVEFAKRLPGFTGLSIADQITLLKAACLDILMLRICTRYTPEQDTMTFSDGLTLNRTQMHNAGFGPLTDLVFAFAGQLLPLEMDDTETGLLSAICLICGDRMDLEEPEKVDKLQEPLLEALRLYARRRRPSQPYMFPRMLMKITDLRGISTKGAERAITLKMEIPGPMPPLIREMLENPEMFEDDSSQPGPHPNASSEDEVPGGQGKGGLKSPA
Chain of human Peroxisome Proliferator-activated Receptor delta (PPARd), PPARD (gene 5467) (Q03181 whole entry, looked up): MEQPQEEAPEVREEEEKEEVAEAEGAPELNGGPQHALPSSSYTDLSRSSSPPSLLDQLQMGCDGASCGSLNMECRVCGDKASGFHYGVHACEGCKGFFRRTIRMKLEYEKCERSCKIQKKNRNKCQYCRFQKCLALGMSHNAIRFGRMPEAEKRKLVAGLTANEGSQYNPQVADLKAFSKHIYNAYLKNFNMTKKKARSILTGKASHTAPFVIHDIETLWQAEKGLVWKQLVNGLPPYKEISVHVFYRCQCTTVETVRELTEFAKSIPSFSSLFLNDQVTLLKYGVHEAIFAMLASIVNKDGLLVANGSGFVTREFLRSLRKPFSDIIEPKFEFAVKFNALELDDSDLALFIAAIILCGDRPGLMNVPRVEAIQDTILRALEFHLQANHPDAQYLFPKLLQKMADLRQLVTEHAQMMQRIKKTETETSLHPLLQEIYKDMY
Chain of human Retinoic Acid Receptor beta (RARb), RARB (gene 5915) (P10826 whole entry, looked up, the tested form may be a part): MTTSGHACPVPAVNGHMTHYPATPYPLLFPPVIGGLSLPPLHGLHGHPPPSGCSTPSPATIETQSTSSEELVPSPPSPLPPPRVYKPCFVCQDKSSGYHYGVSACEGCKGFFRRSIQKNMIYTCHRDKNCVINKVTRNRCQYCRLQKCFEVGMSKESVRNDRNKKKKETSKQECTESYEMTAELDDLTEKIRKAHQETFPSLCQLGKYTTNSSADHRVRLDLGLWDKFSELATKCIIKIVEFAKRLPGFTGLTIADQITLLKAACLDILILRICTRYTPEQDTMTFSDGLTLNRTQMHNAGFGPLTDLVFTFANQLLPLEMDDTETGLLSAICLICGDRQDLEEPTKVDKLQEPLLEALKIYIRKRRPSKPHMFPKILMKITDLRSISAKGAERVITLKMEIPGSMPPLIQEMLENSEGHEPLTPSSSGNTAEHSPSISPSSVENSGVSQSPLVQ
Chain of Retinoic acid receptor alpha (Homo sapiens) (P10276 whole entry, looked up, the tested form may be a part): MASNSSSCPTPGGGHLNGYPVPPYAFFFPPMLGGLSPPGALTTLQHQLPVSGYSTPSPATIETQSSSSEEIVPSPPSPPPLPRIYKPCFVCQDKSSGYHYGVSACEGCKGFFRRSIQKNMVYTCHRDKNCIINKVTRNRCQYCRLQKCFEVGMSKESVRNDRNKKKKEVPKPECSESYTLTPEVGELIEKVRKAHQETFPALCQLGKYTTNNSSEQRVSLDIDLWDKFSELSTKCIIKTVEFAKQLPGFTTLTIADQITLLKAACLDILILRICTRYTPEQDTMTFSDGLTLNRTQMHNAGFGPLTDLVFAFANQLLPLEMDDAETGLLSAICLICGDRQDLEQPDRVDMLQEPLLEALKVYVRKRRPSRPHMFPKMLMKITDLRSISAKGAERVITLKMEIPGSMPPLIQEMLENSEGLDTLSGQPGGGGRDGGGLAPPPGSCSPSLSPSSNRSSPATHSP
Chain of human Peroxisome Proliferator-activated Receptor alpha (PPARa), PPARA (gene 5465) (Q07869 whole entry, looked up, the tested form may be a part): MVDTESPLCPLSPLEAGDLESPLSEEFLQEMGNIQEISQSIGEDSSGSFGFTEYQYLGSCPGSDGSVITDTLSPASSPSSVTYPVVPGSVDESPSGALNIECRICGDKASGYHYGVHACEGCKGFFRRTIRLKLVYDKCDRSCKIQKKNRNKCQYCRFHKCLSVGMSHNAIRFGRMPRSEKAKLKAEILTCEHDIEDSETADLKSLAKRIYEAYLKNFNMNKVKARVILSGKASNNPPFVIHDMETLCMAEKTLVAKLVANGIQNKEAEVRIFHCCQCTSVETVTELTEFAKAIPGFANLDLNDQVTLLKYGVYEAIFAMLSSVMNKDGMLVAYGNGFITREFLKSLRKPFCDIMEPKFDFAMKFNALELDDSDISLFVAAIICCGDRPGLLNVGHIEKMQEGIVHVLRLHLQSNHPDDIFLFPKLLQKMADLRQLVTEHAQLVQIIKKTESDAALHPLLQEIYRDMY

N#Cc1ccc(O)cc1
inactive: [1] | [2] | [3] | [4] | [5] | [6] | [7]

FC(F)(F)C(F)(C(F)(F)F)C(F)(F)C(F)(F)CC1CO1 (stereo not drawn)
not listed: [4] | [6] | [18] | [19] | [20]
inactive: all other assays above

CCOS(=O)(=O)OCC
not listed: [7] | [8] | [13] | [15] | [16] | [17] | [19] | [20]
inactive: all other assays above

CC(=O)c1ccc(-c2ccccc2)cc1
inactive: [1] | [2] | [3] | [8] | [5] | [18] | [15]
active: [16] 24.7 µM

c1ccc2c(c1)Nc1ccccc1S2
active: [4] 20.6 µM | [14] 21.6 µM | [15] 26.7 µM | [16] 11.1 µM
not listed: [7] | [8] | [13] | [17] | [19] | [20]
inactive: all other assays above

CCCN(CCC)c1c([N+](=O)[O-])cc(C(C)C)cc1[N+](=O)[O-]
active: [4] 38.4 µM | [10] 33.7 µM | [11] 25.8 µM | [19] 32.1 µM | [14] 20 µM | [16] 1.49 µM
not listed: [8]
inactive: all other assays above

FC(F)(F)c1ccc(Cl)cc1
inactive: [1] | [2] | [3] | [4] | [5] | [6] | [18] | [7] | [15] | [16]

O=S(=O)(c1ccc(O)cc1)c1ccc(O)cc1
active: [15] 22.4 µM
inactive: [1] | [2] | [3] | [8] | [5] | [6] | [18] | [16]

Nc1ccc2ccccc2c1
active: [19] 9.1 µM
not listed: [8] | [18]
inactive: all other assays above

CCOP(=S)(OCC)SCS(=O)(=O)CC
active: [16] 5.73 µM
not listed: [7] | [8] | [13] | [20]
inactive: all other assays above
